The text below walks through data of PubChem BioAssay.

A short description of experiment [1]: antimalarial activity against Dd2 strain (AID 2302;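 active = growth inhibition above 50% at the single 2 µM test dose, taken to imply half-maximal potency below 2 µM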;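 also: 0% = DMSO untreated growth and 100% = chloroquine plus artemisinin killed control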). As to conditions: P. falciparum Dd2 in RBCs, LDH growth readout, 72 h; at 2 µM; active compounds read high.
Experiment [2] is described as follows: HepG2 cytotoxicity, primary screen, cytotoxicity control for P. falciparum antimalarial project, cell-based, ATP luminescence (AID 2303;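 active = inhibition above 50%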;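 also: 0% = DMSO wells and 100% = digitonin-killed cells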). The conditions noted are these: HepG2 viability, 24-48 h, at 10 µM, active compounds read high.
In experiment [3] the target is L-lactate dehydrogenase (Plasmodium falciparum (isolate CDC / Honduras)) (UniProt Q27743). In words: PfLDH activity inhibition – cell lysate, 3D7 strain, counter-screen for P. falciparum growth inhibition project (AID 2304).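 Also: 0% = vehicle and 100% = reference inhibitor.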 As to conditions: P. falciparum 3D7 crude extract, LDH APAD/NBT absorbance; at 2 µM; active compounds read high.
L-lactate dehydrogenase (Plasmodium falciparum (isolate CDC / Honduras)), sequence (Q27743 whole entry, looked up): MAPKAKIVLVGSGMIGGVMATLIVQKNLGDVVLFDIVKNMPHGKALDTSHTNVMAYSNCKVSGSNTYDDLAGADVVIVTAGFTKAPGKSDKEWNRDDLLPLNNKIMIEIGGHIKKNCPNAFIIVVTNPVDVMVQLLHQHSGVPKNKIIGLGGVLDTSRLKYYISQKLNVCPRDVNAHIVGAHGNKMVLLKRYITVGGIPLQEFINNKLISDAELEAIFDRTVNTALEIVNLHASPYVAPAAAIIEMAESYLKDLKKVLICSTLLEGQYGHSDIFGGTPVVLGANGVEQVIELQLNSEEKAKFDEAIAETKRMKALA
A short description of experiment [4]: inhibition of 3D7 malaria parasite growth – strain 3D7 (AID 2306).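 Also: 0% = DMSO wells and 100% = chloroquine plus artemisinin control wells.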 As to conditions: P. falciparum 3D7 erythrocytic growth, LDH absorbance, 72 h; at 2 µM; active compounds read high.
The target of experiment [5] is Calcium-dependent protein kinase 1 (Plasmodium falciparum (isolate 3D7)) (UniProt P62344). Description: PfCDPK1 kinase inhibitors, biochemical, TCAMS library (AID 1159585; cut-off not given, nearly all actives have IC50 up to about 0.98 µM;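 also: inhibitors leave more ATP so luminescence rises with inhibition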). As to conditions: recombinant PfCDPK1, Kinase-Glo ATP depletion luminescence.
Calcium-dependent protein kinase 1 (Plasmodium falciparum (isolate 3D7)), sequence (P62344 whole entry, looked up): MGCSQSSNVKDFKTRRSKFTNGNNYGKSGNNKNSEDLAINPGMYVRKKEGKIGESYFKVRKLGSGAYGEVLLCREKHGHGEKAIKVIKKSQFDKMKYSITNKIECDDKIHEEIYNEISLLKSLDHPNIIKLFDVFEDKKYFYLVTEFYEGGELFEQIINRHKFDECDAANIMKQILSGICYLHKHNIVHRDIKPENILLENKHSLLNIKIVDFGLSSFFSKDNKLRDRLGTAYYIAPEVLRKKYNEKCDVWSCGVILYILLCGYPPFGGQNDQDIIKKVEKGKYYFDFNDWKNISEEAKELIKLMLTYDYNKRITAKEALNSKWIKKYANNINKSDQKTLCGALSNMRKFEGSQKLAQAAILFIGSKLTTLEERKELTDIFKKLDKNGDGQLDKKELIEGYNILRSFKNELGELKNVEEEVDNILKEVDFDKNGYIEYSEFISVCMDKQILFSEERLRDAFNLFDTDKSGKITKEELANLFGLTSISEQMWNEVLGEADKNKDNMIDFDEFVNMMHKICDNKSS
The target of experiment [6] is Plasmodium falciparum protein kinase 6 (PK6, PF3D7_1337100) (UniProt Q8IDW1). Description: PfPK6 kinase inhibitors, biochemical, TCAMS library (AID 1159586). The conditions noted are these: recombinant PfPK6, Kinase-Glo ATP depletion luminescence.
Plasmodium falciparum protein kinase 6 (PK6, PF3D7_1337100), sequence (Q8IDW1 1-305): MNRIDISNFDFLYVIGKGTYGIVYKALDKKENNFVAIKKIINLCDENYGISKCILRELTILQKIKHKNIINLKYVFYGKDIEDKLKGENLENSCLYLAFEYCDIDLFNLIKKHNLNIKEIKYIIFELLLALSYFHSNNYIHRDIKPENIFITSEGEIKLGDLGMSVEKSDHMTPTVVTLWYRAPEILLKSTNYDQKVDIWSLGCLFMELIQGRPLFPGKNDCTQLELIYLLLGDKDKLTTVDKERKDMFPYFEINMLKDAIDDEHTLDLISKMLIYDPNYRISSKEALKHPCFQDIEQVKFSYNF
Experiment [7] deals with Protein kinase 7 (PK7), Plasmodium falciparum 3D7 (PF3D7_0213400) (UniProt Q7YTF7). In words: inhibition of Plasmodium PK7 catalytic activity – biochemical, TCAMS antimalarial set, Kinase-Glo luminescence (AID 1159587). The conditions noted are these: recombinant PfPK7, Kinase-Glo ATP depletion luminescence. Background: In Kinase-Glo more light means more ATP remaining.
Protein kinase 7 (PK7), Plasmodium falciparum 3D7 (PF3D7_0213400), sequence (Q7YTF7 1-343): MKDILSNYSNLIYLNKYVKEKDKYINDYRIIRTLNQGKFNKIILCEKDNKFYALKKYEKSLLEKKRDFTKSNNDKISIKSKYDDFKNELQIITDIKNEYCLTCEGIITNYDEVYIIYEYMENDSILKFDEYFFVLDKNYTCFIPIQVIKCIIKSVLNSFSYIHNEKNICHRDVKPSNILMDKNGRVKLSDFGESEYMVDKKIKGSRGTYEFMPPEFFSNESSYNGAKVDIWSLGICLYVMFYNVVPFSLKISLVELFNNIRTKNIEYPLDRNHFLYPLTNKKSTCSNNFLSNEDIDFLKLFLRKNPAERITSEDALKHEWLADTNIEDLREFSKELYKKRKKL
In experiment [8] the target is Calcium-dependent protein kinase 4 (Plasmodium falciparum (isolate 3D7)) (UniProt Q8IBS5). Description: PfCDPK4 kinase inhibitors, biochemical, TCAMS library (AID 1159588; cut-off not given, nearly all actives have IC50 up to about 0.91 µM). As to conditions: recombinant PfCDPK4, Kinase-Glo ATP depletion luminescence.
Calcium-dependent protein kinase 4 (Plasmodium falciparum (isolate 3D7)), sequence (Q8IBS5 whole entry, looked up): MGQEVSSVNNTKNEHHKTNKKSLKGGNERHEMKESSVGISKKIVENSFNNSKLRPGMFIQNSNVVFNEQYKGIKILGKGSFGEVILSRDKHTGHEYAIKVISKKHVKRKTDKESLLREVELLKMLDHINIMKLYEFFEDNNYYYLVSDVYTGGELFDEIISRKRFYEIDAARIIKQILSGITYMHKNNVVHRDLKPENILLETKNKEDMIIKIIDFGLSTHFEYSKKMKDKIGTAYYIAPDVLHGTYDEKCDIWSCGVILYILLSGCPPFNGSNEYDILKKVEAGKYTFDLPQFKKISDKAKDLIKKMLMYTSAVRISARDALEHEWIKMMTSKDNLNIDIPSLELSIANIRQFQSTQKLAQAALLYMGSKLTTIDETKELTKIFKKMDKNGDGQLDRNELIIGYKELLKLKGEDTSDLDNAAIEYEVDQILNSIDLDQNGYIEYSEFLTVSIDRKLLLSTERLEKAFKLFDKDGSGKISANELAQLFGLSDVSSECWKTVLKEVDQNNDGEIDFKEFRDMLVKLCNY

Values without a mark were called inactive. For some assays here: Entries with a potency or affinity are not part of this list. The source made the active and inactive calls. Unless noted, no rule for the calls is given here.

Broadly, the inhibition is the change of the read-out against control, counted positive when it falls. For the molecule `CC1CN(Cc2csc(Nc3ccccc3)n2)CC(C)O1` (configuration not stated), the growth inhibition is 81% (active) in experiment [1] and 91% (active) in experiment [4]. The inhibition is 4% in experiment [2] and 0% in experiment [3]. Moreover, the outcome in experiment [5], in experiment [6], in experiment [7] and in experiment [8] was inactive.
With `Nc1ncc(-c2ccc3nccc(-c4ccncc4)c3c2)cc1S(=O)(=O)N1CCOCC1`, the growth inhibition in experiment [1] is 99% (active); in experiment [4] it was 100% (active). The inhibition is 39% in experiment [2] and -1% in experiment [3]. Moreover, the outcome in experiment [5], in experiment [6], in experiment [7] and in experiment [8] was inactive.
Regarding `Cc1cccc2c3c([nH]c12)C1(CCN(CCc2ccccc2)CC1)NC(C(=O)NCc1ccccc1)C3` (configuration not stated), the growth inhibition was 52% (active) in experiment [1] and 86% (active) in experiment [4]. Moreover, the inhibition is 10% in experiment [2] and -9% in experiment [3]. The outcome in experiment [5], in experiment [6], in experiment [7] and in experiment [8] was inactive.
For `O=C(NCCCc1ccccc1)c1csc(C2CCCN(C(=O)c3ccc(O)c(-c4cccc5ccccc45)c3)C2)n1` (configuration not stated), the values for the growth inhibition in experiment [1] and in experiment [4] were 98% (active) and 97% (active), respectively. The inhibition in experiment [2] was 3%; in experiment [3] it was -1%. In addition, the result in experiment [5], in experiment [6], in experiment [7] and in experiment [8] was inactive.
